Only some compounds are listed: those with a hit (about 21% of all), similar ones and a draw of the others.
NS1 inh – blocks influenza NS1 protein function; Potency, µM (doses to about 46.1 µM); AID 2326; 0.4% of 270,000 active; calls by dose curve; note: actives are rising curves; nearly all actives have a fitted effect of over 50% in size
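Growth recovery, yeast-based: influenza A NS1 expressed in S. cerevisiae causes slow growth, and suppressors are detected by OD600. The parent strain without NS1 is used as positive control.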
Pf growth 96h – inhibits malaria parasite growth, 96 h | P. falciparum luciferase reporter growth, 96 h | Potency, µM (highest dose often 28.7 µM), hits mostly inhibitors | 6.9% of 320,000 active | AID 504834
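P. falciparum expressing integrated firefly luciferase grown in erythrocytes (2% hematocrit, 0.05% parasitemia final) with compounds for 96 hours at 37 C, 5% CO2. Growth inhibition read as loss of luminescence after adding luciferase detection reagent.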
Shiga toxin inh – inhibitors of Shiga toxin in Vero cells; Vero cells, Shiga toxin protein synthesis inhibition reporter; inhibition, % at 38.7 µM; 9.2% of 290,000 active; AID 2315; in the data active = inhibition mostly above about 28%, no sharp cut-off; inactive = mostly below about 43%
Pf growth 48h – inhibits P. falciparum growth in the first generation, 48 h; Potency, µM (titrated, usually from 28.7 µM), hits mostly inhibitors; P. falciparum luciferase growth in erythrocytes, 48 h; AID 504832; 5.9% of 310,000 active
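First compound was added to culture medium, then infected red cells at 0.1% parasitemia and 2% hematocrit (final). After incubation at 37 C under 5% CO2, luciferase detection reagent was dispensed and light output recorded.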
CHX counter – counter-screen for Shiga toxin inhibitors: cycloheximide protein synthesis inhibition. cell reporter, cycloheximide protein synthesis inhibition counterscreen. max response, %. 12% of 300,000 active; in the data active = max response mostly above about 13%, no sharp cut-off; inactive = mostly below about 14%; note: read at 38.3 µM for the half of the compounds with a filed dose
Sm TGR block – inhibitors of Schistosoma mansoni thioredoxin glutathione reductase | Potency, µM (doses to about 114 µM), usual class: inhibitors | 3% of 360,000 active | purified TGR, DTNB reduction, TNB absorbance 405 nm; note: nearly all actives have a fitted effect of over 60% in size
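TGR 20 nM + NADPH 100 uM (dispensed conc.), cpd preinc 15 min RT; start with NADPH (500 uM addition) then DTNB (15 mM addition). Kinetic TNB absorbance, 405 nm filter. Four-parameter Hill fit across titration.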
Each line names hits and unclear results; the compound was inactive in the other large screens. Unless noted, calls come from the whole dose curve; as a rule, active = well fitted curve in the direction sought with a large enough effect; inconclusive = small, poorly fitted or top-dose-only effect, or another doubt; inactive = no such curve, though single readings can be large; an effect the other way counts as inactive or inconclusive.

O=C(CN1CCN(c2ccccn2)CC1)Nc1ccccc1F	Pf growth 96h inconclusive
Cc1cccc(C(=O)c2c(N)sc3c2CCCC3)c1	Pf growth 96h 15µM, Pf growth 48h inconclusive, Sm TGR block inconclusive
O=C(O)c1ccccc1C(=O)NCCc1ccc(Cl)cc1	Pf growth 96h inconclusive (no result: NS1 inh)
Cc1cccc(CN2CCC(C(=O)Nc3ccc(Oc4cccnc4)cc3)CC2)c1	Pf growth 48h 13µM
COc1cc(CN2CC(=O)N(c3ccccc3Cl)C2=S)cc(OC)c1OC	Pf growth 48h 5.9µM
COC(=O)Cn1cnc2c(cnn2-c2ccc(OC)cc2)c1=O	CHX counter 22.8
CCN(CC)C(=O)c1ccc(NS(=O)(=O)c2ccc3[nH]c(=O)[nH]c3c2)cc1	Pf growth 96h 8.3µM, Pf growth 48h 12µM
COc1ccc(C(=O)c2c[nH]c(C(=O)NCCCn3ccnc3)c2)cc1	Pf growth 96h inconclusive, Pf growth 48h inconclusive (no result: NS1 inh)
CC(=O)Cn1c(CN2CCN(C(=O)c3ccco3)CC2)nc2c1c(=O)n(C)c(=O)n2C	none
CCOc1cc(CNc2ccccc2)cc(Br)c1OCc1ccccc1F	Pf growth 48h inconclusive (no result: Pf growth 96h)
CO/N=C(\C(=O)N[C@@H]1C(=O)N2C(C(=O)O)=C(CSc3nc(=O)c(O)nn3C)CSC12)c1csc(N)n1 (stereo partly drawn)	none (no result: Pf growth 96h, Shiga toxin inh, Pf growth 48h, CHX counter, Sm TGR block)
Cc1c(NC(=O)c2ccc(Br)s2)c(=O)n(-c2ccccc2)n1C	Pf growth 96h inconclusive (no result: NS1 inh)
O=C1OCc2cc(-n3cccc3)ccc21	Pf growth 96h inconclusive, CHX counter 17 (no result: NS1 inh)
CCOc1cc(/C=N/NC(N)=S)cc(Br)c1OCc1ccccc1C	Pf growth 48h 13µM (no result: Pf growth 96h)
COc1ccc(-c2nn(-c3ccccc3)cc2/C=C(/C#N)C(N)=O)cc1[N+](=O)[O-]	Pf growth 96h inconclusive
CC(C)C(=O)Nc1ccc(NC(=O)c2ccc([N+](=O)[O-])cc2Cl)cc1	none
COc1ccc(NC(=O)c2sc3nc(N4CCOCC4)c4c(c3c2N)CC(C)(C)OC4)c(OC)c1	Pf growth 96h 1.7µM, Pf growth 48h inconclusive
CC(C)n1cnc2cc(NC(=O)c3ccco3)ccc21	Shiga toxin inh 75, CHX counter 28
O=C(Nc1cccc(-c2nc3ccccc3o2)c1)c1ccc(-c2ccc(Br)cc2)o1	Sm TGR block 40µM (no result: NS1 inh, Pf growth 96h, Shiga toxin inh, Pf growth 48h, CHX counter)
CCN1CCc2c(sc(NC(=S)NC(=O)c3ccccc3)c2C#N)C1	Pf growth 48h inconclusive, Sm TGR block inconclusive
COc1cc(OC)c(C(=O)Nc2ccc3ccccc3c2)cc1OC	Shiga toxin inh 107, CHX counter 43
O=C(CN1C(=O)CSc2ccc(S(=O)(=O)N3CCCC3)cc21)NCc1ccccc1Cl	none (no result: NS1 inh, Pf growth 96h, Shiga toxin inh, Pf growth 48h, CHX counter)
CC1Sc2ccc(S(=O)(=O)CCC(=O)N3CCN(c4cccc(Cl)c4)CC3)cc2NC1=O (stereo not drawn)	Pf growth 48h inconclusive
CCOCc1nnc(NC(=O)c2ccc(NC(C)=O)cc2)s1	none (no result: Sm TGR block)
CN(Cc1ccccc1)C(=O)CCC1CCN(S(C)(=O)=O)CC1	Pf growth 96h 11.7µM
COCCNc1nc(C(C)(C)C)nc2c1nnn2Cc1ccccc1Cl	Pf growth 48h 8.28µM
CCC(C(=O)O)C1OC(C(C)C(O)C(C)C(=O)C(CC)C2OC3(C=CC(O)C4(CCC(C)(C5CCC(O)(CC)C(C)O5)O4)O3)C(C)CC2C)C(C)CC1C (stereo not drawn)	Pf growth 96h 0.034µM, Pf growth 48h 0.054µM (no result: NS1 inh, Shiga toxin inh, CHX counter, Sm TGR block)
Cn1nc(C(=O)Nc2cccnc2)c2ccccc2c1=O	none (no result: Pf growth 96h)
COc1ccc(Nc2ccc(S(=O)(=O)N3CCCCC3)cc2[N+](=O)[O-])cc1OC	NS1 inh inconclusive, Pf growth 96h 13µM, Pf growth 48h inconclusive
COc1ccc(C(C#N)N2CCC(c3ccccc3)=N2)cc1 (stereo not drawn)	Shiga toxin inh 43, CHX counter 21, Sm TGR block inconclusive
COCc1nnc(NS(=O)(=O)c2ccccc2)s1	Pf growth 96h 1.04µM
CCN(CC)CCN1C(=O)c2ccccc2NC1c1ccc(N(C)C)cc1 (stereo not drawn)	Pf growth 48h 0.415µM (no result: Pf growth 96h)
N#CCCn1cc(C(=O)CN2C(=O)NC3(CCCCCC3)C2=O)c2ccccc21	Pf growth 96h inconclusive, Pf growth 48h inconclusive (no result: NS1 inh, Shiga toxin inh, CHX counter)
O=C(CC1Sc2ncnn2C1=O)Nc1ccc(Br)cc1 (stereo not drawn)	Pf growth 96h 10µM, Sm TGR block 1µM
COc1ccc(-c2[nH]c(-c3ccc(C)cc3)nc2SCC(=O)NCC2CCCO2)cc1 (stereo not drawn)	none (no result: NS1 inh, Pf growth 96h, Shiga toxin inh, Pf growth 48h, CHX counter)
O=C(NNC(=O)c1cc(-c2ccccc2)nn1-c1ccccc1)c1ccccc1	CHX counter 8.5
Clc1ccc2c(NC3CCC(N4CCCCC4)CC3)ccnc2c1 (stereo not drawn)	none (no result: Pf growth 96h, Shiga toxin inh, Pf growth 48h, CHX counter, Sm TGR block)
CCCN(CC(=O)Nc1ccc(Cl)cc1Cl)C(=O)/C=C/c1ccco1	Shiga toxin inh 174, CHX counter 77
CC(C)NC(=O)C1CCN(Cc2cccc(Oc3ccccc3)c2)CC1	none
Cc1ccc(C2c3[nH]c4ccccc4c3CCN2C(=O)c2ccc(N(C)C)cc2)cc1 (stereo not drawn)	none (no result: NS1 inh, Pf growth 96h, Shiga toxin inh, Pf growth 48h, CHX counter)
O=C(Cc1ccccc1Cl)Nc1cc(S(=O)(=O)N2CCOCC2)ccc1N1CCOCC1	Pf growth 96h 10µM, Pf growth 48h inconclusive (no result: NS1 inh, Shiga toxin inh, CHX counter)
CCN(CC)c1ccc(/C=C/[N+](=O)[O-])cc1	CHX counter 12 (no result: NS1 inh)
O=C(NCc1ccc[n+](CCCCS(=O)(=O)[O-])c1)c1ccc(OC(F)F)cc1	none (no result: NS1 inh)
Cc1cc(C)cc(S(=O)(=O)Nc2cccc(-c3ccc(N4CCOCC4)nn3)c2)c1	none (no result: NS1 inh, Pf growth 96h, Shiga toxin inh, Pf growth 48h, CHX counter)
CCC(C)(C)n1nnnc1C(C(C)C)N(Cc1ccco1)Cc1cc2cc3c(cc2[nH]c1=O)OCO3 (stereo not drawn)	Pf growth 96h inconclusive, Pf growth 48h inconclusive, Sm TGR block inconclusive
Cc1cccc(NC(=O)CCCCCn2c(=O)[nH]c3ccsc3c2=O)c1	none (no result: NS1 inh, Pf growth 96h, Shiga toxin inh, Pf growth 48h, CHX counter)
Cc1cc(C=C2C(=O)CCCC2=O)c(C)n1-c1ccccc1	CHX counter 16.1, Sm TGR block inconclusive
O=C(Cn1c(C(=O)NCC2CCCO2)cc2sccc21)c1ccccc1 (stereo not drawn)	Pf growth 96h inconclusive
CC(C)C(NC(=O)CCNC(=O)c1ccc(C(C)(C)C)cc1)c1nc2ccccc2[nH]1 (stereo not drawn)	Pf growth 96h inconclusive, Pf growth 48h 8.3µM (no result: NS1 inh, Shiga toxin inh, CHX counter)
COc1ccccc1NC(CC(=O)c1ccccc1)C(=O)OCC(=O)c1ccc(C)c(C)c1 (stereo not drawn)	Shiga toxin inh 37, CHX counter 40
COc1cc(/C=C2\SC(=S)N(CCC(=O)NCCc3ccccc3)C2=O)cc(OC)c1OC	none
CC(C)Oc1ccc(C(=O)Nc2ccc([N+](=O)[O-])cc2)cc1	Shiga toxin inh 119, CHX counter 37 (no result: NS1 inh)
COc1ccc(C2C(C#N)=C(N)OC3=C2C(=O)CCC3)cc1Cn1nc(C)c([N+](=O)[O-])c1C (stereo not drawn)	Pf growth 48h 12µM
